# According to PubChem BioAssay (NCATS):
# Results filed as inconclusive are left out. Where a call stands in place of a potency, no number is given. The source made the active and inactive calls. Calls come from the whole dose curve; as a rule, active = well fitted inhibition curve with a large enough effect; inconclusive = small, poorly fitted or top-dose-only effect; inactive = flat fitted curve, though single readings scatter.
# Assays:
# Experiment in all cases: qHTS profiling for inhibitors of Plasmodium falciparum proliferation (AID 504749); note: nearly all actives have a fitted effect of over 60% in size
# Details in all cases: P. falciparum in erythrocytes, SYBR Green DNA, 72 h; series mostly up to 28.7 µM
# CP250 = tested on: CP250
# Procedure, shortened: (§1)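 Infected RBCs, 0.3% parasitemia/2.5% Hct final; cpd 72 h, 37 C, 5% CO2; lysis buffer with saponin/triton/SYBR Green I, o/n RT dark; FI 485/535; norm. to artemisinin (0.29 uM) and DMSO.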
# CP252 = tested on: CP252
# Procedure, shortened: as §1
# CP256 = tested on: CP256
# Procedure, shortened: as §1
# CP260 = tested on: CP260
# Procedure, shortened: as §1
# CP265 = tested on: CP265
# Procedure, shortened: as §1
# CP268 = tested on: CP268
# Procedure, shortened: as §1
# CP269 = tested on: CP269
# Procedure, shortened: as §1
# CP286 = tested on: CP286
# Procedure, shortened: as §1
# CP262 = tested on: CP262
# Procedure, shortened: as §1
# CP266 = tested on: CP266
# Procedure, shortened: as §1
# Potency is the fitted concentration of half-maximal effect.
Compound,Potency (CP250),Potency (CP252),Potency (CP256),Potency (CP260),Potency (CP265),Potency (CP268),Potency (CP269),Potency (CP286),Potency (CP262),Potency (CP266)
CCCCOc1cc(C(=O)NCCN(CC)CC)c2ccccc2n1,inactive,inactive,inactive,inactive,inactive,inactive,inactive,inactive,,
NC(=NCCCCCCN=C(N)/N=C(\N)Nc1ccc(Cl)cc1)/N=C(\N)Nc1ccc(Cl)cc1,2.24 µM (active),2 µM (active),1.41 µM (active),1 µM (active),,1.51 µM (active),1.2 µM (active),0.398 µM (active),1.51 µM (active),3.79 µM (active)
CCN1CCN(c2cc3c(cc2F)c(=O)c(C(=O)O)cn3C2CC2)CC1,inactive,inactive,inactive,,inactive,inactive,inactive,,inactive,inactive
COc1c(C)c2c(c(O)c1C/C=C(\C)CCC(=O)O)C(=O)OC2,3.16 µM (active),2.51 µM (active),3.16 µM (active),3.16 µM (active),3.16 µM (active),,5.1 µM (active),3.16 µM (active),,
Cc1c(C)n(CCN(C)C)c2ccc(C(=O)OCCN(C)C)cc12,inactive,inactive,inactive,,inactive,inactive,inactive,inactive,inactive,inactive
CC(C)(C)CC(C)(C)c1ccc(O)c(Cc2ccc(Cl)cc2Cl)c1,3.16 µM (active),1 µM (active),3.55 µM (active),2 µM (active),3.16 µM (active),0.757 µM (active),1.51 µM (active),2.51 µM (active),,4.78 µM (active)
Oc1c(I)cc(Cl)c2cccnc12,5.01 µM (active),11.2 µM (active),2.51 µM (active),,,inactive,inactive,inactive,,inactive
CN(C)CCCOc1nn(Cc2ccccc2)c2ccccc12,inactive,inactive,inactive,inactive,,,inactive,inactive,inactive,inactive
Cc1ccc(C(=O)C(C)CN2CCCCC2)cc1 (stereo not drawn),inactive,inactive,inactive,,10 µM (active),inactive,,inactive,inactive,inactive
COc1cc(-c2ccc(=O)[nH]n2)ccc1OC(F)F,inactive,inactive,3.16 µM (active),,0.316 µM (active),inactive,,inactive,,inactive
CCCN1CCCC[C@H]1C(=O)Nc1c(C)cccc1C,inactive,inactive,inactive,inactive,,,inactive,inactive,inactive,inactive
C=C(CC)C(=O)c1ccc(OCC(=O)O)c(Cl)c1Cl,12.6 µM (active),12.6 µM (active),4.47 µM (active),8.91 µM (active),inactive,,,10 µM (active),,inactive
COc1ccc(CN2CCN(C(c3ccc(F)cc3)c3ccc(F)cc3)CC2)c(OC)c1OC,8.91 µM (active),10 µM (active),,7.94 µM (active),11.2 µM (active),,15.1 µM (active),7.08 µM (active),,
CN1CCN(C(c2ccccc2)c2ccccc2)CC1,inactive,inactive,inactive,inactive,,inactive,,inactive,inactive,inactive
Oc1ccc(Cl)c2cccnc12,inactive,inactive,inactive,,inactive,inactive,inactive,,,inactive
CN1CCC(=C2c3ccccc3Sc3ccccc32)CC1,11.2 µM (active),7.08 µM (active),11.2 µM (active),8.91 µM (active),7.08 µM (active),,13.5 µM (active),11.2 µM (active),,
CCN(CCCc1ccccc1)CCCc1ccccc1,inactive,inactive,inactive,inactive,,,,,inactive,inactive
CC(=O)OCC(=O)[C@@]1(OC(C)=O)[C@@H](C)C[C@H]2[C@@H]3C[C@H](F)C4=CC(=O)C=C[C@]4(C)[C@@]3(F)[C@@H](O)C[C@@]21C,inactive,inactive,inactive,inactive,,inactive,inactive,inactive,inactive,inactive
